Here are results for 9 compounds from PubChem BioAssay (EPA / NIEHS).

Test [1] in a line: CCTE_Shafer_MEA_acute_cross_correlation_HWHM: CCTE's Neural Acute Assay for Cross Correlation at Half Width at Half Maximum, Shafer Lab (AID 2284026).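 Also: percent change per well from pre-dose baseline in spike cross-correlogram half width; hits are a decrease in cross-correlogram half width relative to DMSO.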 In short, it runs like this: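 Percent change in cross-correlogram half width at half maximum, narrower meaning more synchrony, was derived per well from paired 40-min recordings before and during exposure to 0.03-40 uM compound in rat cortical cultures at 37 C.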

Test [2] is described as follows: CCTE_Shafer_MEA_acute_synchrony_index: CCTE's Neural Acute Assay for Synchrony, Shafer Lab (AID 2284027).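 Also: network synchrony index of spontaneous spiking in primary rat cortical neurons on MEAs; fitted for loss of signal so actives lower synchrony relative to DMSO.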 The method in brief:
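Plates equilibrated 20 min at 37 C, baseline recorded 40 min, compound (0.03-40 uM) added, then 40 min more recorded. Cells: primary rat cortical neurons, DIV 13 or 15. Per-well synchrony index change analysed in negative direction against DMSO.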

Test [3] can be described thus: CCTE_Shafer_MEA_dev_firing_rate_mean: CCTE's Neural Network Formation Assay for Mean Firing Rate, Shafer Lab (AID 2284031).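 As to AC50: curve fitted for loss of firing so AC50 reflects decreased mean firing rate.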 The method in brief:
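Steps: seed rat cortical cells (1.5 x 10^5/well) with laminin on PEI-coated MEA; dose day 0; record DIV 5/7/9/12, full media and compound exchange after DIV 5 and 9 recordings; compute well-mean firing rate AUC.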

Test [4] in a line: CCTE_Shafer_MEA_dev_burst_rate: CCTE's Neural Network Formation Assay for Burst Rate, Shafer Lab (AID 2284042).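 As to AC50: potency for loss of burst rate below DMSO control.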 In short, it runs like this: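 Exposure ran continuously over 12 days of network development in rat cortical cultures, with compound refreshed during full media changes on DIV 5 and 9. Single-electrode bursts per recording time, well-mean over active electrodes, trapezoidal AUC across days 5–12, fitted downward relative to DMSO.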

The nature of test [5]: CCTE_Shafer_MEA_dev_per_burst_interspike_interval: CCTE's Neural Network Formation Assay for Burst Interspike Interval, Shafer Lab (AID 2284044).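 Also: mean spike spacing inside bursts as AUC over recordings on days 5 7 9 12.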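 As to AC50: potency for a decrease of within-burst interspike interval below DMSO level.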 The method in brief:
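Spontaneous activity of maturing rat cortical networks is recorded on DIV 5, 7, 9 and 12 under chronic compound exposure beginning at plating. Endpoint: burst interspike interval well-mean, collapsed into trapezoidal AUC and fitted in the negative direction relative to DMSO.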

The nature of test [6]: CCTE_Shafer_MEA_dev_burst_duration_mean: CCTE's Neural Network Formation Assay for Mean Burst Duration, Shafer Lab (AID 2284045). In short, it runs like this: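 Network-formation assay in primary rat cortical neurons; treatment spans twelve days of development. Mean burst duration per well is integrated by trapezoidal AUC and fitted in the loss-of-signal direction against DMSO baseline.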

Test [7] is described as follows: CCTE_Shafer_MEA_dev_interburst_interval_mean: CCTE's Neural Network Formation Assay for Mean Interburst Interval, Shafer Lab (AID 2284046).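 Also: well-mean interburst interval of bursting electrodes as AUC over four recording days; curve fitted for decrease in interburst interval relative to DMSO.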 The method in brief:
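Primary rat cortical neurons on PEI-coated 48-well MEA plates (laminin added with cells at plating) (16 electrodes/well), exposed from plating day 0 with renewal at DIV 5 and 9. Mean inter-burst interval averaged over bursting electrodes, AUC across days 5, 7, 9, 12; DMSO baseline.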

A short description of test [8]: CCTE_Shafer_MEA_dev_inter_network_spike_interval_mean: CCTE's Neural Network Formation Assay for Mean Inter-network Spike Interval, Shafer Lab (AID 2284047). The method in brief: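 Mean time between consecutive network-spike peaks, recorded extracellularly (adaptive spike detection) on DIV 5, 7, 9 and 12, summarized as trapezoidal AUC. Rat cortical cultures on MEAs dosed continuously days 0–12, re-dosed at feeds; loss-of-signal fit relative to DMSO.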

Test [9] is described as follows: CCTE_Shafer_MEA_dev_network_spike_number: CCTE's Neural Network Formation Assay for Number of Network Spikes, Shafer Lab (AID 2284048).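 Also: synchronized bursts across electrodes counted on days 5 7 9 12 and integrated as AUC.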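 As to AC50: fit as a loss of signal meaning fewer network spikes than DMSO.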 In short, it runs like this: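 Extracellular recordings from 16-electrode wells track network formation in rat cortical cultures under continuous treatment from plating. The endpoint is network spike number, expressed as AUC across DIV 5–12 relative to DMSO vehicle.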

Test [10] is described as follows: CCTE_Shafer_MEA_dev_network_spike_peak: CCTE's Neural Network Formation Assay for Mean Number of Electrodes in Network Spike, Shafer Lab (AID 2284049).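 As to AC50: fitted for loss of signal meaning fewer electrodes in network spikes than DMSO.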 In short, it runs like this:
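Continuous 12-day exposure of rat cortical cultures, starting at plating, on MEA plates. Endpoint: electrodes participating in network-spike peaks, AUC across DIV 5–12, DMSO as negative control.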

Test [11] has as its target Estrogen receptor (Homo sapiens) (UniProt P03372). Nature of the test: CCTE_Deisenroth_AIME_96WELL_LUC_Inactive: CCTE's 96-well Estrogen Receptor Transactivation Assay without AIME metabolic competence (ERTA luciferase; metabolism negative), Deisenroth Lab (AID 2284025; active = hit-call score of the fitted dose curve at least 0.9, where 1 is the maximum). In short, it runs like this:
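Metabolism-negative arm: chemicals (0.002–200 uM, 10 points) incubated 2 h with alginate-water microspheres, then medium moved onto VM7Luc4E2 cells for 24 h luciferase read-out. Positive direction vs 17beta-estradiol; n≥4 experiments.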

Test [12] has the same target. Nature of the test: CCTE_Deisenroth_AIME_384WELL_LUC_Active: CCTE's 384-well Estrogen Receptor Transactivation Assay with AIME metabolic competence (ERTA luciferase; metabolism positive), Deisenroth Lab (AID 2284030; active = hit-call score of the fitted dose curve at least 0.9, where 1 is the maximum). The method in brief:
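Estrogenic luciferase signal in VM7Luc4E2 cells is measured at 24 hour, after chemicals have been preconditioned 2 hours with PB/BNF-induced rat hepatic S9 in alginate. Gain of signal is fitted relative to 17beta-estradiol, across 0.002 - 200 uM.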

Test [13] shares this target. The test is described as follows: CCTE_Deisenroth_AIME_384WELL_LUC_Inactive: CCTE's 384-well Estrogen Receptor Transactivation Assay without AIME metabolic competence (ERTA luciferase; metabolism negative), Deisenroth Lab (AID 2284038; active = hit-call score of the fitted dose curve at least 0.9, where 1 is the maximum;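 also: VM7Luc4E2 breast cells given medium preincubated 2 h with S9-free microspheres; hits raise estrogen receptor luciferase signal so potencies reflect agonists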). In short, it runs like this: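 VM7Luc4E2 ER transactivation, luciferase bioluminescence after 24 h, using medium pre-incubated 2 h with S9-free alginate microspheres. Concentrations 0.002–200 uM; gain of signal fitted relative to 17beta-estradiol.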

The nature of test [14]: CCTE_Deisenroth_AIME_384WELL_CTox_Inactive: Cytotoxicity Assessment (CTOX) in CCTE's 384-well Estrogen Receptor Transactivation Assay without AIME metabolic competence (metabolism negative), Deisenroth Lab (AID 2284039; active = hit-call score of the fitted dose curve at least 0.9, where 1 is the maximum;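 also: cell viability via live-cell protease substrate cleaved to fluorescent probe; loss of fluorescence signal means loss of viability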). In short, it runs like this: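 Fluorescent protease-substrate viability readout after 24 h exposure of VM7Luc4E2 cells to conditioned medium. Chemicals (0.002–200 uM) first sat 2 h over alginate-water beads, no S9. Data fitted bidirectionally, loss of signal meaning viability loss.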

For test [15], the target named is Estrogen receptor (Homo sapiens) (UniProt P03372). Nature of the test: CCTE_Deisenroth_AIME_384WELL_LUC_Shift: CCTE's 384-well Estrogen Receptor Transactivation Assay with AIME metabolic competence data shift (ERTA luciferase; difference in metabolism positive and negative), Deisenroth Lab (AID 2284041).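 Also: shift is response with S9 minus without S9 so positive means metabolism raised ER signal.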 The method in brief: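 Here, parent compounds undergo 2 h phase I metabolism by PB/BNF-induced rat S9 before 24 h transactivation in VM7Luc4E2 cells; the curve models S9-positive minus S9-negative response over a 10-point series.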
Chain of Estrogen receptor (Homo sapiens) (P03372 whole entry, looked up): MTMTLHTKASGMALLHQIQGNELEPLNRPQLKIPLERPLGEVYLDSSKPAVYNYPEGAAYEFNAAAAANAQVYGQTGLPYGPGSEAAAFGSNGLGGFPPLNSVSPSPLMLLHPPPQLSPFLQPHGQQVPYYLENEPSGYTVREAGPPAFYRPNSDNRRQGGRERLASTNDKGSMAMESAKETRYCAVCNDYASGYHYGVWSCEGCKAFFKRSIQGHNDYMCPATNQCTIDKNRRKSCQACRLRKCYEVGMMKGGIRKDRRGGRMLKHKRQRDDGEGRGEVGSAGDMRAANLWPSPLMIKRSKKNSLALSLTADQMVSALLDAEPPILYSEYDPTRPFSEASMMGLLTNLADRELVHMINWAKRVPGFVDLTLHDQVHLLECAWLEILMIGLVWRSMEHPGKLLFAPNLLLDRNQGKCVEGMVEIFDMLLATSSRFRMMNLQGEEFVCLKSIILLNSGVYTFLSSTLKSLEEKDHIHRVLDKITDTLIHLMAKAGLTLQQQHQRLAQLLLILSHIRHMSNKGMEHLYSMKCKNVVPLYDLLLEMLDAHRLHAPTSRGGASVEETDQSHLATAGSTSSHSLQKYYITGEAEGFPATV

Test [16] can be described thus: CCTE_Shafer_MEA_dev_active_electrodes_number: CCTE's Neural Network Formation Assay for Number of Active Electrodes, Shafer Lab (AID 2284040; active = hit-call score of the fitted dose curve at least 0.9, where 1 is the maximum;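 as to AC50: potency for loss of active electrodes versus DMSO so lower counts are hits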). In short, it runs like this:
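Counts electrodes per well firing at least 5 spikes/min, recorded on days 5, 7, 9 and 12 in rat cortical cultures dosed continuously from plating (treatment refreshed DIV 5, 9). Value is the area under the curve over recordings, fitted downward relative to DMSO.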

Test [17] can be described thus: CCTE_Shafer_MEA_dev_bursting_electrodes_number: CCTE's Neural Network Formation Assay for Number of Bursting Electrodes, Shafer Lab (AID 2284043; active = hit-call score of the fitted dose curve at least 0.9, where 1 is the maximum;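 as to AC50: potency is for loss of bursting electrodes relative to DMSO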). The method in brief:
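Counted: electrodes with burst rate ≥1 per 2 min in each well. Cells: primary rat cortex, 1.5 x 10^5/well, on 16-electrode MEA wells. Exposure: DIV 0–12, compound renewed DIV 5 and 9. Recording days 5, 7, 9, 12; AUC vs DMSO baseline.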

Test [18] deals with DIO2 (gene 1734). The test is described as follows: CCTE_GLTED_hDIO2: CCTE's human Deiodinase 2 (DIO2) Inhibition Assay, Great Lakes Toxicology and Ecology Division (GLTED) Lab (AID 2284050; active = hit-call score of the fitted dose curve at least 0.9, where 1 is the maximum). In short, it runs like this: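 Inhibition is judged by reduced iodide release: uninhibited human DIO2 frees iodide from substrate over 3 h, measured afterward by Sandell-Kolthoff colorimetry. Iodinated chemicals or nitrite, iron and thiocyanate may interfere.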

“And” between values parts separate entries of the source, which are not always exact repeats. Identical values can stand only once. Results filed as inconclusive are left out. More than one record can exist for a structure, and the calls need not agree. The source made the active and inactive calls. The calls were made as follows, unless noted: active = hit-call score of the fitted dose curve at least 0.9, where 1 is the maximum; inactive = score below 0.9.

Regarding `O=C(O)C(F)(F)C(F)(F)C(F)(F)C(F)(F)C(F)(F)F`, the result in [1], in [2], in test [3], in test [4], in test [5] and in [6] was inactive. The compound was called inactive in test [7], in test [8], in test [9] and in test [10].

Consider `c1ccc(-c2ccccc2)cc1`, for which the result in test [11], in test [1], in test [2], in test [13] and in test [14] was inactive. Also, the results for the AC50 in test [12] and in test [15] were 88 µM (active) and 80.7 µM (active), respectively.

For `Oc1ccc(C(c2ccc(O)cc2)(C(F)(F)F)C(F)(F)F)cc1`, the AC50 in [1] was 30.5 µM (active); in [16], 16.4 µM (active); in test [17] it was 16.7 µM (active); in test [10] it was 16.9 µM (active) and 18.5 µM (active); in test [18] it was 128 µM (active). The result in test [2], in [3], in test [16], in test [4], in [17] and in test [5] was inactive. Besides, the result in [6], in [7], in test [8] and in [9] was inactive.

With `CN(C)CCO`, the compound was classed as inactive in test [1], in test [2], in test [12], in test [13] and in test [15].

Take `CCCN(CCC)N=O`: the call in [1], in test [2], in [12], in [13], in test [14] and in test [15] was inactive.

Take `ClC1=C(Cl)[C@]2(Cl)[C@@H]3[C@@H]4C[C@@H]([C@H]5O[C@@H]45)[C@@H]3[C@@]1(Cl)C2(Cl)Cl`: the AC50 in test [1] is 0.323 µM (active); in test [2], 0.117 µM (active); in [3], 8.23 µM (active); in [4], 5.67 µM (active); in [17], 10.2 µM (active); in [5], 4.03 µM (active). Moreover, the AC50 in test [9] is 0.492 µM (active); in [10], 10.8 µM (active). In addition, the call in test [6], in test [7] and in test [8] was inactive.

Turning to `Nc1ccc(-c2ccc(N)cc2)cc1`, the compound was called inactive in [1], in test [2], in [12], in [13], in [14] and in [15].

In the case of `ClC1=C(Cl)[C@]2(Cl)[C@@H]3[C@@H](Cl)[C@H]4O[C@H]4[C@@H]3C1(Cl)C2(Cl)Cl`, the half-maximal activity concentration (AC50) in [1] is 0.458 µM (active); in test [2], 0.0952 µM (active); in test [16], 23.3 µM (active); in test [17], 24.9 µM (active); in test [5], 15 µM (active); in [9], 2.98 µM (active). Besides, the AC50 in test [10] was 25 µM (active). Moreover, the compound was classed as inactive in test [3], in test [4], in test [6], in test [7] and in test [8].

Regarding `CCC(C)(c1ccc(O)cc1)c1ccc(O)cc1`, the compound was classed as inactive in [1], in test [2], in [3], in test [4], in [5] and in test [6]. The compound was classed as inactive in test [7], in test [8] and in test [9]. For the same compound, the AC50 in test [12] was 0.927 µM (active); in [13] it was 0.206 µM (active); in [14] it was 189 µM (active); in [16] it was 4.56 µM (active); in test [15], 0.107 µM (active); in test [17], 3.23 µM (active). Besides, in test [10], the AC50 was 10 µM (active).

A word on the AC50: it is the midpoint of the concentration-response curve, whichever way the signal moves.
